# Screening data deposited in PubChem by National Center for Advancing Translational Sciences (NCATS).
# TDP1 cell noCPT – qHTS for Inhibitors of human tyrosyl-DNA phosphodiesterase 1 (TDP1): qHTS in cells in absence of CPT; Potency, µM (highest dose often 46.2 µM), for the others: at the highest dose activity change, negative = growth inhibition, actives largely listed as inhibitors; 420,000 tested, 15% active; AID 686978, 2013; DT40 Tdp1-/- hTDP1 cells, no CPT, ATP luminescence, 48 h; note: potency is the fitted concentration of half-maximal effect; nearly all actives have a fitted effect of over 55% in size
#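 No-CPT arm: Tdp1-/-;hTDP1 DT40 cells (400/well) plus compounds, incubated ≥48 hr at 37 °C. Readout CellTiter-Glo luminescence.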
# HT1080-NT tox – qHTS for induction of synthetic lethality in tumor cells producing 2HG: qHTS for the HT-1080-NT fibrosarcoma cell line | HT-1080-NT fibrosarcoma viability, CellTiter-Glo ATP luminescence, 48 h | Potency, µM (series often up to 46.1 µM), for the others: top-dose activity, negative = less viability, actives largely listed as cytotoxic | 360,000 tested, 1.6% active;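 note: NT is the 2HG producing partner of a matched IDH1 knockdown line; potency is the fitted concentration of half-maximal effect; 0% = DMSO-treated cells and -100% = media-only wells without cells; nearly all actives have a fitted effect of over 55% in size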
#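 HT-1080-NT fibrosarcoma cells (2HG-overproducing), 750 cells/well in RPMI with 5% FBS, dosed after 2 h and incubated 48 h at 37C. CellTiter-Glo luminescence normalized to DMSO and no-cell wells; concentration-response curves fitted and classed.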
# TDP1 cell CPT – qHTS for Inhibitors of human tyrosyl-DNA phosphodiesterase 1 (TDP1): qHTS in cells in presence of CPT. 420,000 tested, 12% active. chicken DT40 Tdp1-/-;hTDP1 cells + 20 nM CPT, ATP luminescence, 48 h. Potency, µM (series often up to 46.2 µM), without a hit: at the top dose activity change, negative = growth inhibition, actives largely listed as inhibitors; note: potency is the fitted concentration of half-maximal effect; nearly all actives have a fitted effect of over 55% in size
#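 Chicken DT40 Tdp1-/- cells stably complemented with human TDP1 were seeded at 400 cells/well in medium containing 20 nM camptothecin, exposed to pin-transferred compounds, and grown at 37 °C for at least 48 hr. Viability was read as ATP luminescence.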
# HT1080 IDH1KD tx – qHTS for induction of synthetic lethality in tumor cells producing 2HG: qHTS for the HT-1080-IDH1KD cell line | HT-1080 IDH1 knockdown viability, ATP luminescence, 48 h | Potency, µM (series often up to 46.1 µM), for inactives: at the top dose activity, negative = toxicity, most hits filed as cytotoxic | 360,000 tested, 2% active | AID 686971, 2013;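 note: potency is the fitted concentration of half-maximal effect; 0% = DMSO wells and -100% = cell-free medium wells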
#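 Viability of IDH1-knockdown HT-1080 fibrosarcoma cells was assessed by CellTiter-Glo after 48 h at 37 °C with titrated compound; concentration-effect curves were classified by fit quality and response size.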
# IL1B secr inh – qHTS for Inhibitors of Inflammasome Signaling: IL-1-beta AlphaLISA Primary Screen; THP-1 LPS/ATP IL-1B secretion, AlphaLISA, 16 h; active compounds read low; activity change, % at 57.5 µM; 360,000 tested, 4.7% active; in the data active = activity change below about -50%; inconclusive = mostly about -30% to -49%
#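 Secreted IL-1B measured by AlphaLISA bead assay after 16 h compound exposure of THP-1 cells; compounds (final up to 57.5 uM) added 1 h before LPS (250 ng/mL) and ATP (1.25 mM) stimulation; lower signal means less secretion.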
# * = called active by the depositor; ? = inconclusive; . = not tested or not shown; [ ] = another dose, or the depositor's remark. Only some compounds are listed: those with a hit (about 19% of all), similar ones and a draw of the others. Unless noted, calls come from the whole dose curve; as a rule, active = well fitted curve in the direction sought with a large enough effect; inconclusive = small, poorly fitted or top-dose-only effect, or another doubt; inactive = no such curve, though single readings can be large; an effect the other way counts as inactive or inconclusive. Unless noted, % is set by controls: 0 for no effect and ±100 for the full control effect.
SMILES,TDP1 cell noCPT,HT1080-NT tox,TDP1 cell CPT,HT1080 IDH1KD tx,IL1B secr inh
O=C1COc2ccc(C(=O)CCl)cc2N1,1.6µM*,-21%,5.8µM*,-9%,-90*
O=C(NN=C1CCCCCCCCCCC1)c1ccncc1,-4%,23%,-1%,20%,0
CCOC(=O)c1[nH]c2ccccc2c1NC(=O)c1ccc(C)c(C)c1,?,.,-18%,.,.
CC(=O)Nc1cc(C(=O)N2CCSCC2)cc2ncn(CCc3ccccn3)c12,-6%,.,-3%[9.04 µM],.,.
Cc1cccc2c1NC(=O)/C2=C\C(=O)c1cccs1,4.6µM*,18µM*,4.6µM*,16µM*,-122*
O=c1c2ccccc2c(C=NCc2ccccn2)c(O)n1-c1ccccc1,?,0%,-25%,14%,-9
CCCCCCCCN1[C@@H](CC(=O)O)c2cc(C(F)(F)F)ccc2S1(=O)=O,?,-8%,?,-14%,8
CCn1c(SCc2ccc(C#N)cc2)nnc1-c1ccc(S(=O)(=O)N2CCCCC2)cc1,?,-22%,15µM*,-4%,-6
NC(c1csc(NC(=O)Nc2ccc(OC(F)(F)F)cc2)n1)C1CCCCC1 (stereo not given),9.2µM*,16µM*,10µM*,?,-112*
Cc1c(C(=O)NCc2ccc3c(c2)OCCO3)sc(=O)n1Cc1ccccc1C(F)(F)F,?,-21%,?,-16%,-6
CC(C)CC1C(=O)N(Cc2cn(CC3CCCCC3)nn2)CCS(=O)(=O)N1Cc1ccc(-c2ccncc2)cc1 (stereo not given),15µM*,-17%,?,0%,-16
Cc1ccc(Cn2c(C3CCCN3c3nc(-c4cc(Cl)c(N)c(Cl)c4)cs3)nc3cc(Cl)c(Cl)cc32)cc1 (stereo not given),?,-11%,-16%,1%,20
COc1cccc(-c2nc(-c3ccccc3)c3ccc(Cl)cc3n2)c1,-2%,12%,-29%,9%,15
O=C(Nc1cc(S(=O)(=O)N2CCOCC2)ccc1Cl)c1cc([N+](=O)[O-])ccc1Cl,15µM*,9.2µM*,?,21µM*,-97*
COc1cccc(C2C(=O)N(C3CCCCC3)CC(=O)N2Cc2ccc(F)cc2)c1 (stereo not given),?,7%,?,?,-12
CCn1c(-c2ccc(C)cc2)n[nH]c1=S,?,-2%,21µM*,-1%,13
CCc1nc2c(OCCC3CCCCC3)cccn2c1N(C)C(=O)CC(C)C,10µM*,?,21µM*,?,?
C=CCNC(=O)/C(C#N)=C/c1ccc(OS(=O)(=O)c2ccc(C)cc2)c(OC)c1,?,?,?,?,-79*
O=C(c1cc2ccccc2oc1=O)N(Cc1cccc(Cl)c1)C1CCS(=O)(=O)C1 (stereo not given),-2%,.,-1%,.,.
COC(=O)c1ccc(N=c2sc(C(=O)OC)cc(=O)n2C)cc1,26µM*,-4%,21µM*,9%,30
Cc1ccc(CNc2nc3ccc(C)cc3n3nnnc23)cc1,1%,.,0%,.,.
Cn1c(N/N=C/c2cc3ccccc3nc2Cl)nc2ccccc21,2.6µM*,?,3.3µM*,?,11
COc1ccc(N2CCN(CC(O)COc3ccc4c(c3)CCC4)CC2)cc1 (stereo not given),23µM*,-14%,18µM*,-13%,?
CC1C(=O)N(Cc2ccc([N+](=O)[O-])cc2)c2ccccc2N1C(=O)c1c(F)cccc1F (stereo not given),16µM*,-19%,?,-29%,?
Cc1[nH]c2ccccc2c1C1(O)C(=O)N(Cc2ccccc2)c2ccc(Cl)cc21 (stereo not given),5.2µM*,.,6.5µM*,.,.
SMILES,TDP1 cell noCPT,HT1080-NT tox,TDP1 cell CPT,HT1080 IDH1KD tx,IL1B secr inh
COc1ccc(NC(=O)N2CC[C@@]3(CCCN(C(=O)c4ccco4)C3)C2)cc1,2%,.,4%,.,.
CCCCCOc1ccc(Br)cc1/C(C)=N/NC1=NCCN1,4.6µM*,6.5µM*,5.8µM*,5.2µM*,-103*
Cc1cccc(N(CC(=O)NCC2CCCO2)C(=O)CCC(=O)Nc2nccs2)c1 (stereo not given),-5%,9%,9%,9%,18
CC(/C=N/Nc1nc(N2CCCCC2)nc(N2CCCCC2)n1)=C\c1ccccc1,-24%,-14%,?,-5%,1
N#CC(C#N)=C1C=CC=CN1/C(=C\c1ccccc1Cl)C(=O)c1ccccc1,1.2µM*,?,0.58µM*,2.6µM*,-73*
COC(=O)N1CCC2(CC1)CN(C(=O)Nc1ccccc1)C2,-2%,.,0%,.,.
Cc1ccc(NC(=S)N(Cc2cccs2)Cc2cc3cc(C)ccc3[nH]c2=O)cc1,?,0%,?,-10%,-8
Cc1cccc(-n2c(=S)[nH]c3c(oc4ccccc43)c2=O)c1,0%,-1%,7%,10%,0
Cc1ccc(-c2[nH]c(-c3ccc(C(=O)O)cc3)nc2-c2ccccc2)cc1,-18%,-3%,-11%,5%,48
O=C(NC1CC1)c1ccc(C2SCC(=O)N2Cc2ccccc2)cc1 (stereo not given),-9%,-1%,-21%,0%,4
Cc1cccc(OCC(=O)Nc2ccc(S(=O)(=O)N3CCCC3)cc2)c1,?,-16%,?,-8%,-10
O=C(NCCCN1CCOCC1)c1cc(-c2ccc(F)cc2)nc2ccccc12,-26%,4%[9.24 µM],?,-9%,-27
CC1CCCN(C(=O)C2CCCN(S(=O)(=O)c3cccc4nsnc34)C2)C1 (stereo not given),-28%,-3%,?,1%[9.24 µM],-12
Cc1ccc(-c2cc(C(=O)N/N=C/c3ccoc3)c3ccccc3n2)cc1,?,-17%,?,?,-5
Cc1nc(C(C)NC(=O)CCc2nnc(CCCc3ccccc3)o2)c(C)s1 (stereo not given),-12%,15%,-6%,9%,-6
COc1ccc(CN(C)C(=O)c2cc(-c3ccc(OC)c(OC)c3)nc3ccccc23)c(OC)c1,18µM*,-9%,16µM*,-20%,-3
C=CCc1ccccc1OCC(O)CN1CCOCC1 (stereo not given),-22%,2%,-8%,-1%,-14
Cc1cc(Cl)c(S(=O)(=O)N2CCN(c3ccc(F)cc3)CC2)cc1OCC(=O)NC1CCCCC1,8.2µM*,?,12µM*,-23%,-75*
COc1ccc(S(=O)(=O)N(CC(=O)N2CCN(c3ccccc3)CC2)c2ccccc2)cc1,?,-1%,-29%,0%,-13
COCCNc1c2c(c(C#N)c3nc4ccccc4n13)CCCC2,21µM*,-14%,26µM*,-17%,13
COC(=S)N/C(=N\S(=O)(=O)c1ccc(Cl)cc1)c1ccccc1,-1%,13%,-10%,28%,-1
CC(C)COc1cccc(C(=O)N(CC(=O)Nc2ccccc2C(F)(F)F)Cc2ccco2)c1,18µM*,-3%,?,-15%,-29
